Experimental data reported in PubChem BioAssay (NCATS).
Inconclusive results are not listed. A call without a number means that no potency is given here. Active and inactive are the calls of the source. Calls follow the shape of the dose curve; as a rule, active = well fitted curve in the direction sought with a large enough effect; inconclusive = small, poorly fitted or top-dose-only effect, or another doubt; inactive = no such curve, though single readings can be large; an effect the other way counts as inactive or inconclusive.

Tests used:
[1] = qHTS for Inhibitors of Plasmodium falciparum (DD2) proliferation (AID 504314);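 also: parasite DNA measured by SYBR Green fluorescence after red cell lysis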
In short: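 Normalization used 0.29 uM artemisinin as full inhibition and DMSO as baseline. Parasitized erythrocytes were exposed to compounds for 72 h (37C, 5% CO2), then lysed with saponin/Triton buffer containing SYBR Green I.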

[2] = qHTS for Inhibitors of Plasmodium falciparum (GB4) proliferation (AID 504315); also: nearly all actives have a fitted effect of over 50% in size; also: potency is read from the fitted curve at half-maximal effect
In short: (§1)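 Parasite growth measured as SYBR Green DNA fluorescence (ex 485, em 535 nm) after overnight lysis following 72 h culture at 37 °C, 0.3% parasitemia, 2.5% hematocrit. Values normalized against DMSO and 0.29 uM artemisinin controls, with plate-stack correction.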

[3] = qHTS for Inhibitors of Plasmodium falciparum (7G8) proliferation (AID 504316); also: nearly all actives have a fitted effect of over 65% in size; also: potency is read from the fitted curve at half-maximal effect
In short: as §1

[4] = qHTS for Inhibitors of Plasmodium falciparum (HB3) proliferation (AID 504318); also: nearly all actives have a fitted effect of over 60% in size
In short: as §1

[5] = qHTS for Inhibitors of Plasmodium falciparum (CP250) proliferation (AID 504320)
In short: as §1

Structure (SMILES) | Potency [1] | Potency [2] | Potency [3] | Potency [4] | Potency [5]
COC(=O)C1=C(C(=O)OC)[C@@H]2Nc3ccccc3[C@@]23C[C@@H](C(=O)OC)N(C(C)=O)C3=N1 | inactive | inactive | inactive | inactive | inactive
CC#CCN1c2ccccc2[C@]23C[C@@H](C(=O)OC)N(S(=O)(=O)c4ccc(C)cc4)C2=NC(C(=O)OC)=C(C(=O)OC)[C@H]13 | inactive | 1690 nM (active) | – | – | –
CC(=O)[C@@H]1[C@@H](C)N(Cc2ccccc2)C(=O)N[C@H]1c1cccc(C(F)(F)F)c1 | inactive | inactive | inactive | inactive | inactive
COC/C=C/C1=CC2=CC(=O)C(C)(OC(=O)c3cnc4ccccc4n3)C(=O)C2=CN1c1cccc(C#N)c1 (stereo not given) | inactive | inactive | inactive | inactive | –
CC#CCN1c2ccccc2[C@]23C[C@@H](C(=O)OC)N(S(=O)(=O)c4ccc(Br)cc4)C2=NC(C(=O)OC)=C(C(=O)OC)[C@H]13 | inactive | 1690 nM (active) | 1900 nM (active) | – | –
CCCCc1nc2c(c3c1C[C@H](C)OC3)CN(C(=O)N[C@@H](C)c1ccccc1)CC2 | inactive | inactive | inactive | inactive | inactive
CCCCc1nc2c(c3c1C[C@H](C)OC3)CN(C(=O)N[C@H](C(=O)OC)C(C)C)CC2 | inactive | inactive | 1350 nM (active) | – | –
CC(C)CN1C=C2C(=O)C(C)(OC(=O)C3CCCC3)C(=O)C=C2C=C1c1ccsc1 (stereo not given) | inactive | inactive | inactive | inactive | inactive
COC(=O)C1=C(C(=O)OC)[C@@H]2N(C)c3ccccc3[C@@]23C[C@@H](C(=O)OC)N(S(=O)(=O)c2ccc(Br)cc2)C3=N1 | inactive | 2130 nM (active) | 1690 nM (active) | – | –
COC(=O)N1C2=C(c3ccccc3[C@@H]1CC(=O)Nc1ccc3cc4ccccc4cc3c1)[C@@H]1C(=O)N(c3ccccc3)C(=O)[C@@H]1[C@H](C)C2 | inactive | 1510 nM (active) | 1900 nM (active) | – | –
COC(=O)C1=C(C)N(Cc2ccccc2)C(=O)N[C@H]1c1cccc(F)c1 | inactive | inactive | inactive | inactive | inactive
COC(=O)C1=C(C(=O)OC)[C@@H]2Nc3ccccc3[C@@]23C[C@@H](C(=O)OC)N(S(=O)(=O)c2ccc(Br)cc2)C3=N1 | inactive | 1900 nM (active) | – | – | –
